TGFb SMAD3 inh = inhibitors of TGF-b signaling. HepG2 CAGA-GFP TGF-b/SMAD3 reporter, GFP fluorescence, 18 h; TGF-beta stimulated, 500 pg/mL final. hit rate 1.2% among 410,000. Potency, µM (doses to about 46.1 µM), most hits filed as inhibitors; also: nearly all actives have a fitted effect of over 65% in size
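Cell-based qHTS in HEPG2 carrying a CAGA-GFP Smad reporter; compounds added before 500 pg/mL final TGF-beta, 18 h incubation at 37 degrees C, GFP fluorescence quantified per cell by imaging cytometry.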
HepG2 viability = kills HepG2 cells in TGF-b inhibitor counter-screen. HepG2 CAGA-GFP viability, ATP luminescence, 18 h. hit rate 0.76% among 410,000. Potency, µM (doses to about 46.1 µM), most hits filed as cytotoxic. AID 588856
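HepG2 CAGA-GFP cells (1000/well, DMEM with 1% FBS) received compound, then TGF-beta at 500 pg/mL final, and were incubated 18 hours at 37 degrees C. Viability was read by CellTiter-Glo luminescence. Media-only wells were set as complete cell-killing and DMSO as no toxicity.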
Gal4-VP16 FLuc = counter-screen for ROR gamma inhibitors: Gal4-VP16 reporter | Drosophila S2 Gal4-VP16 UAS-luciferase, luminescence, 20 h | Potency, µM (doses to about 53.6 µM), hits mostly inhibitors | hit rate 3.5% among 310,000;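 also: Gal4-VP16 expression switched on by copper sulfate through the metallothionein promoter; nearly all actives have a fitted effect of over 50% in size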
ATXN viability = viability counter-screen for ATXN expression inhibitors. S2 cells (HEK-293 line with an ATXN2-luciferase reporter) viability, CellTiter-Fluor protease fluorescence, 24 h. Potency, µM (series often up to 56.7 µM), most hits filed as cytotoxic. hit rate 0.49% among 400,000; also: nearly all actives have a fitted effect of over 40% in size
ATXN2 expr inh = inhibitors of ATXN2 expression. Potency, µM (titrated, usually from 57 µM), usual class: inhibitors. AID 1745845. HEK-293 ATXN2-luciferase reporter, luminescence, 24 h. hit rate 0.72% among 360,000; also: nearly all actives have a fitted effect of over 55% in size
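ATXN2-luciferase reporter cells (luciferase flanked by upstream and downstream ATXN2 gene portions) were treated 24 h at 37 °C with compounds at up to 57 uM. SteadyGlo luminescence gave expression; GF-AFC fluorescence gave viability.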
RORgamma inh = blocks mouse ROR gamma transcriptional activity; P51450; Drosophila S2 Gal4-RORgamma UAS-luciferase reporter, 20 h; Potency, µM (titrated, usually from 53.6 µM), most hits filed as inhibitors; hit rate 5.4% among 310,000; AID 2551; also: nearly all actives have a fitted effect of over 60% in size
Target sequence (P51450 whole entry, looked up, the tested form may be a part): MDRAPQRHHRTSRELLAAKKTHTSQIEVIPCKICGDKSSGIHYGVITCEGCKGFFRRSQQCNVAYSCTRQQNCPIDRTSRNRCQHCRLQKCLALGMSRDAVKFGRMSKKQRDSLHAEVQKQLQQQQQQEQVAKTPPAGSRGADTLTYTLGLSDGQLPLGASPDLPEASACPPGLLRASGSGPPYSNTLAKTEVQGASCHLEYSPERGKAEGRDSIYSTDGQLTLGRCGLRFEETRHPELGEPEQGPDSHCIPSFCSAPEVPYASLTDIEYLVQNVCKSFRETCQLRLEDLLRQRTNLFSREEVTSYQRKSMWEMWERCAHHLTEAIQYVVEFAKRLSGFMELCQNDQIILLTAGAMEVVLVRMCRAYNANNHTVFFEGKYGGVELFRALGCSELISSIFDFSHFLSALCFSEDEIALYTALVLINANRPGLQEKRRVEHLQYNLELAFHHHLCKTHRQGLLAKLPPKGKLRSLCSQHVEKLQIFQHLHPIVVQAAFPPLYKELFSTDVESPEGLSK
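Stably transfected Drosophila Schneider cells are the test system, with ROR gamma fused to Gal4 and luciferase under UAS control; luminescence is read after 20 hr of 700 uM copper sulfate induction at ambient temperature.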
Of the large screens only hits and unclear results are named; the others gave an inactive call; ! = not active in a repeat. Rows were chosen to be rich in hits. Some 6.3% of all compounds tested hit in one or more screens of this group. Calls follow the shape of the dose curve; as a rule, active = well fitted curve in the direction sought with a large enough effect; inconclusive = small, poorly fitted or top-dose-only effect, or another doubt; inactive = no such curve, though single readings can be large; an effect the other way counts as inactive or inconclusive.

CCOc1cc(CNCCSc2nnnn2-c2ccccc2)cc(Cl)c1OC	none (no result: Gal4-VP16 FLuc, RORgamma inh)
COc1ccc(N2CC(NC(=O)Cc3cccs3)CC2=O)cc1 (stereo not drawn)	none (no result: Gal4-VP16 FLuc, ATXN viability, ATXN2 expr inh, RORgamma inh)
CN(C)S(=O)(=O)c1ccc(C(=O)OCc2nnc(-c3ccccc3)o2)cc1	none
COc1cccc(Nc2nc(C(N)Cc3ccccc3)cs2)n1 (stereo not drawn)	TGFb SMAD3 inh 11µM, ATXN viability inconclusive, ATXN2 expr inh inconclusive (no result: Gal4-VP16 FLuc, RORgamma inh)
Cc1ccc(-c2csc(N3CCN(CCCn4c(-c5ccncc5)nc5ccccc54)CC3)n2)cc1	TGFb SMAD3 inh 7.08µM, ATXN2 expr inh 22.4µM (no result: ATXN viability)
COc1ccc2c(c1)CCc1sc(NC(=O)c3ccc(Br)cc3)nc1-2	none (no result: Gal4-VP16 FLuc, ATXN viability, ATXN2 expr inh, RORgamma inh)
CC(=O)/C=C/C=C1/C2CCC(C2)C1(C)C (stereo not drawn)	none (no result: TGFb SMAD3 inh, HepG2 viability, Gal4-VP16 FLuc, RORgamma inh)
S=C(Nc1ccccc1)Nc1ccccc1-n1cccc1	Gal4-VP16 FLuc 15.8µM, RORgamma inh 4.47µM (no result: ATXN2 expr inh)
COC(=O)c1ccc(C(NC(=O)OCc2ccccc2)/C(C)=C/[C@@H](C)C(=O)Nc2ccc(OC)cc2)cc1 (stereo partly drawn)	RORgamma inh inconclusive (no result: TGFb SMAD3 inh, HepG2 viability, ATXN viability, ATXN2 expr inh)
CC(C)CC(N)C(=O)NC(C)C(=O)O (stereo not drawn)	none (no result: TGFb SMAD3 inh, HepG2 viability, ATXN viability, ATXN2 expr inh)
CC1=C(C(=O)NCc2cccc(F)c2)C2(CCCCC2)OC1=O	none (no result: Gal4-VP16 FLuc, RORgamma inh)
O=C1CS/C(=N/N=C/c2ccccc2OS(=O)(=O)c2ccccc2)N1	Gal4-VP16 FLuc 13µM, RORgamma inh inconclusive
CC12CCC(C)(c3nc4ccccc4nc31)C2(C)C	none
CC1=NNC(=O)/C1=C\c1cn(-c2ccccc2)nc1-c1cccs1	TGFb SMAD3 inh 5.62µM, HepG2 viability 7.94µM, Gal4-VP16 FLuc 4.47µM, ATXN viability 3.16µM, RORgamma inh inconclusive (no result: ATXN2 expr inh)
CCN(CC)CCN1CCN(c2cncc(-c3cccc(N)c3)n2)CC1	ATXN viability inconclusive (no result: Gal4-VP16 FLuc, RORgamma inh)
CCN1C(=S)N[C@@H](CCc2ccccc2)C(C(=O)OC)=C1C	TGFb SMAD3 inh inconclusive, Gal4-VP16 FLuc inconclusive, ATXN viability inconclusive, RORgamma inh 4.47µM!
CC1(C)OC2=C(C(=O)c3ccccc3C2=O)[C@H](NCc2ccccc2)[C@H]1O	ATXN2 expr inh 3.4µM (no result: TGFb SMAD3 inh, HepG2 viability, Gal4-VP16 FLuc, ATXN viability, RORgamma inh)
FC(F)Oc1ccc(NC(=S)NC2CCSc3ccccc32)cc1 (stereo not drawn)	TGFb SMAD3 inh inconclusive, ATXN2 expr inh inconclusive
CC1CCCN(C(=S)Nc2ccc(F)cc2)C1 (stereo not drawn)	RORgamma inh 8.91µM
Cc1nn(-c2ccccc2)c(C)c1C(=O)NCCc1ccccc1	none
COc1ccccc1Nc1nc(N)nc(CN2CCCCC2)n1	none
COc1ccc(/C=C/C(=O)NC(=S)Nc2ccccn2)cc1	ATXN viability inconclusive, RORgamma inh inconclusive (no result: ATXN2 expr inh)
O=C(Nc1cccc(OC(F)(F)F)c1)C1Cc2c(-c3ccccc3Oc3ccccc3)ccnc2O1 (stereo not drawn)	TGFb SMAD3 inh 11µM (no result: Gal4-VP16 FLuc, RORgamma inh)
O=S(=O)(NCCc1nnc2ccc(SCc3ccccc3Cl)nn12)c1ccccc1	TGFb SMAD3 inh inconclusive (no result: Gal4-VP16 FLuc, ATXN viability, ATXN2 expr inh, RORgamma inh)
CCC(Oc1ccccc1)C(=O)Nc1nc2ccccc2[nH]1 (stereo not drawn)	Gal4-VP16 FLuc inconclusive, RORgamma inh 10µM
O=C(COC(=O)Cc1ccccc1F)Nc1cc(S(=O)(=O)N2CCOCC2)ccc1N1CCCC1	ATXN viability 1µM
CCOC(=O)c1ccc(-c2ccc(/C=C(\C#N)C(=O)NCc3cccs3)o2)cc1	Gal4-VP16 FLuc 3.16µM, RORgamma inh inconclusive
O=C(NCc1cccnc1)c1ccc(Cn2c(=S)[nH]c3ccc(Br)cc3c2=O)cc1	none
O=S(=O)(Nc1cc(O)cc2cccnc12)c1ccc(Br)s1	Gal4-VP16 FLuc 6.31µM, RORgamma inh 7.94µM (no result: TGFb SMAD3 inh, HepG2 viability, ATXN viability, ATXN2 expr inh)
Cc1ccc(OCCCc2c(C)n[nH]c2C)cc1	TGFb SMAD3 inh inconclusive, Gal4-VP16 FLuc inconclusive, RORgamma inh 11µM
COc1ccc(/C=N/NC(=O)c2ccc(CSc3nc(C)cc(C)n3)cc2)cc1O	none
CCCOc1ccc(-c2nnc(-c3ccco3)o2)cc1	Gal4-VP16 FLuc inconclusive, RORgamma inh 4.47µM
COc1cccc(CC2(CO)CCCN(Cc3[nH]c4ccc(C)cc4c3C)C2)c1 (stereo not drawn)	TGFb SMAD3 inh inconclusive, ATXN viability inconclusive, ATXN2 expr inh 25µM

Screening results: PubChem, National Center for Advancing Translational Sciences (NCATS)
